Reference: the supplement of paper PMC11482750
± gives the standard deviation of the averaged measurements.

Compound: CCCCCC(C)=O [2-heptanone]
Assay: control-subtracted net OSN firing rate; higher = stronger neuronal activation
Conditions: odorant dilution (vol/vol): 1/100
Protocol: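 Single sensillum recordings from olfactory sensory neurons. The neurons sit in the maxillary palp or antennal sensilla of D. melanogaster (wild type, mutants, or at1 empty-neuron lines expressing Or42a homologs or the A181D S307P mutant) and of four Scaptomyza species. Each odorant was given as a 1 s pulse from 20 µl loaded on filter paper at 1:100 vol/vol, diluted in mineral oil (γ-hexalactone in DMSO). Spikes were counted in a 0.5 s window starting 0.2 s after onset, background was subtracted, the count was doubled, and the mean solvent-control response was subtracted.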

Target | control-subtracted net OSN firing rate [spikes/s]
S. pallida pb1a-like | 95.7 ± 29
S. flava pb2b-like | -1 ± 14
S. flava pb2a-like | 7.33 ± 3.7
S. montana pb3a-like | 97.3 ± 25
S. montana pb1b-like | -12.3 ± 22
S. hsui pb2b-like | 8.67 ± 16
S. hsui pb1b-like | -8.33 ± 8
S. flava pb1b-like | -22 ± 27
S. pallida pb2b-like | 26.3 ± 7.8
S. montana pb3b-like | -2 ± 6.5
S. pallida pb2a-like | 7.67 ± 6.6
S. montana pb2b-like | 8 ± 10
S. flava pb3b-like | -8.67 ± 26
Canton-S (D. melanogaster) pb2b | 0.286 ± 11
Canton-S (D. melanogaster) pb2a | 3.71 ± 7.3
S. pallida pb3a-like | 115 ± 19
S. pallida pb1b-like | -9 ± 13
Canton-S (D. melanogaster) pb1a | 161 ± 48
S. hsui pb2a-like | 8.67 ± 6.3
S. montana pb2a-like | 7 ± 13
S. flava pb1a-like | 104 ± 19
S. montana pb1a-like | 64.7 ± 19
Canton-S (D. melanogaster) pb3a | 5.67 ± 5.5
S. pallida pb3b-like | -7.67 ± 13
S. flava pb3a-like | 133 ± 40
S. hsui pb3b-like | -6.67 ± 5.9
S. hsui pb3a-like | 148 ± 31
S. hsui pb1a-like | 136 ± 22
Canton-S (D. melanogaster) pb1b | -10 ± 9.1
Canton-S (D. melanogaster) pb3b | 16.3 ± 24
